Most compounds without a hit are left out; they make up all but 2.4% or so of the library.
Hsp90 Hop PPI = changes Hsp90-Hop TPR2A binding signal, up or down. AlphaScreen TPR2A-His6 binding biotin-Hsp90 C-terminal peptide. Potency, µM (top dose mostly 57 µM), for the others: at the highest dose activity change, negative = inhibition. actives 0.44% (n = 71,000). AID 595; active means well fitted curve in either direction with a large enough effect; inconclusive means small, poorly fitted or top-dose-only effect, or another doubt; further: on the % scale 0 is the no-effect control and ±100 the full control effect
ALOX15 inhib = 15-hLO (ALOX15) enzyme inhibition; P16050; purified 15hLO-1, xylenol orange hydroperoxide absorbance; Potency, µM (doses to about 57.1 µM), for inactives: top-dose activity change, negative = inhibition, most hits filed as inhibitors; actives 1.4% (n = 74,000); AID 887; further: on the % scale 0 is the no-effect control and ±100 the full control effect; nearly all actives have a fitted effect of over 55% in size
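40 nM 15hLO-1 + cpd, 15 min RT; start w/ 50 uM AA (final), 6 min RT; stop/detect w/ 200 uM XO + 300 uM Fe(II) in 50 mM H2SO4, 30 min; A573/A405. Buffer 25 mM Hepes pH 7.5, 0.01% Triton X-100. No-enzyme wells as negative control.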
Casp1 inh = blocks human caspase-1 allosterically or competitively. P29466. Caspase-1 enzyme, Ac-WEHD-AFC fluorogenic rate. Potency, µM (doses to about 57.5 µM), inactives show top-dose activity change, negative = inhibition, most hits filed as inhibitors. actives 0.03% (n = 75,000). AID 900;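 further: plate controls were vehicle for no effect and no substrate for full effect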
Tau filament bind = binds recombinant human tau filaments | recombinant tau filaments, thioflavin S fluorescence, 15 h; filaments grown with octadecylsulfate alongside compound | AID 596 | actives 2% (n = 71,000) | P10636 | Potency, µM (series often up to 57.1 µM), for inactives: top-dose activity change, negative = inhibition;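 further: on the % scale 0 is the no-effect control and ±100 the full control effect; actives lower thioflavin S fluorescence by blocking filaments or displacing dye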
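Thioflavine S fluorescence (ex 450, em 510 nm) reports filaments formed from 1 uM human tau plus 30 uM ODS over 15 h at 37 C (10 mM HEPES pH 7.4, 100 mM NaCl, 5 mM DTT); compounds displacing dye or blocking filaments lower signal.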
15-hLO-2 inh = blocks human 15-lipoxygenase 2 activity. AID 881. Potency, µM (titrated, usually from 57.1 µM), inactives show at the highest dose activity change, negative = inhibition, most hits filed as inhibitors. purified 15hLO-2, xylenol orange hydroperoxide absorbance. actives 0.56% (n = 110,000). O15296; further: on the % scale 0 is the no-effect control and ±100 the full control effect; nearly all actives have a fitted effect of over 60% in size
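Purified human 15hLO-2 (50 nM final) preincubated with compounds 15 min at room temperature in 25 mM Hepes pH 7.5, 0.01% Triton X-100, then 45 uM arachidonic acid added for 90 min; hydroperoxide detected via ferrous/xylenol orange, 573/405 nm absorbance ratio.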
Caspase-7 inhib = caspase-7 (human) inhibition, allosteric or competitive; actives 0.02% (n = 75,000); recombinant caspase-7, Ac-DEVD-AFC fluorescence rate; P55210; AID 889; Potency, µM (top dose mostly 57.5 µM), for the others: at the highest dose activity change, negative = inhibition, actives largely listed as inhibitors; active means well fitted inhibition curve with a large enough effect in the main read-out, with a control signal flat, not every such curve was filed as active; inconclusive means small, poorly fitted or top-dose-only effect, or a change in a side signal; further: % of control where 0% means no effect
The depositor's hits bear a star; ? = inconclusive; / = not tested or not shown; ! = not active in a repeat; [ ] = another dose, or the depositor's remark. Unless noted, the call rests on the fitted dose curve; in most records, active means well fitted curve in the direction sought with a large enough effect; inconclusive means small, poorly fitted or top-dose-only effect, or another doubt; inactive means no such curve, though single readings can be large; an effect the other way counts as inactive or inconclusive. Potency means the concentration at half of the fitted maximal effect.

SMILES	Hsp90 Hop PPI	ALOX15 inhib	Casp1 inh	Tau filament bind	15-hLO-2 inh	Caspase-7 inhib
CN(C(=O)c1ccc(NC(=O)C2CC=CCC2C(=O)O)cc1)c1ccccc1 (stereo not drawn)	-4%	1%	-2%	-13%	-4%	-1%
Cc1cc(OC(C)C)c2c(-c3ccccc3)cc(=O)oc2c1	/	/	/	/	-5%	/
Cc1ccc(C(=O)NC(=S)Nc2ccc(Oc3ccc(Cl)cc3)cc2)cc1	/	/	/	/	13µM*	/
N#CCSc1nc2c(cc1C#N)CCCCCC2	/	/	/	/	-2%[2.29 µM]	/
O=C(c1cc2nc(-c3ccccc3)cc(C(F)(F)F)n2n1)N1CCCC1	0%	2%	-1%	-9%	/	-1%
Cc1cc(C)nc(NS(=O)(=O)c2ccc(Br)cc2)n1	-4%	2%	-3%	-18%	6%[2.29 µM]	-9%
CC(C)Cn1c(N)c(C(=O)COC(=O)c2cc(-c3ccco3)nc3ccccc23)c(=O)n(C)c1=O	-18%	?	-13%	13µM*	-7%	-21%
N#C/C(=C\c1ccc(O)c(O)c1)C(=O)NCCCCc1ccccc1	-26%	1.6µM*	-2%	?	16µM*	-8%
CC(C)N=c1cc2n(-c3ccc(Cl)cc3)c3ccccc3nc-2cc1Nc1ccc(Cl)cc1	-7%[26 µM]	1%[25.6 µM]	-4%[25.7 µM]	0.13µM*	-3%[25.6 µM]	-3%[25.7 µM]
O=C(Nc1ccc2c(c1)OCO2)C1CCCN(S(=O)(=O)c2cccs2)C1 (stereo not drawn)	-4%	2%	1%	-4%	-17%	0%
O=C(c1cccnc1)N1CCCc2ccccc21	-6%[11 µM]	-5%[11.4 µM]	0%	-6%[11.4 µM]	-4%	0%
COc1ccc(N2CCN(Cc3nc4c(c(=O)n(C)c(=O)n4C)n3CCc3ccccc3)CC2)cc1	-5%	?	-1%	13µM*	/	-2%
CN1CCc2c(sc3c2c(=O)n(-c2ccccc2)c2nnc(SCc4ccc(Cl)cc4)n32)C1	-14%	-21%	-5%	3.2µM*	/	-6%
Cc1cc(C#N)c(C)n1-c1cc(C(F)(F)F)ccc1N1CCOCC1	-14%	-8%	-4%	-10%	-2%	-4%
O=C1C=CC(=O)c2c(O)c(Cl)c(Cl)c(O)c21	/	1µM*	3%	/	0%	2%
CCOC(=O)c1c(C)oc2c1c1c(c3ccccc32)OCN(Cc2ccccn2)C1	/	/	/	/	38%	/
O=C(/C=C\c1ccc(O)c(O)c1)OCCc1ccccc1	?	0.79µM*	7%	7%	13µM*	2%
Cc1cc(N2CCOCC2)c2c(N)c(Br)cc(C)c2n1	4%[11 µM]	0%[11.4 µM]	-5%	3.2µM*	-3%	-2%
O=C(Nc1ccc(N2CCN(C(=O)c3ccc(Cl)cc3)CC2)cc1)c1ccc(Br)o1	-23%	-29%	-4%	25µM*	0%	-7%
NC(=O)CSCc1ccc(Br)cc1	-1%	13%	-1%	0%	8%	1%
O=C(CSc1nc2ccccc2o1)c1cc2ccccc2oc1=O	-20%	22%	?	25µM*	/	?
CCOC(=O)CCCCCCCCCCCCC1C=CCC1 (stereo not drawn)	/	13µM*	1%	/	2%	1%
C=C(C)CNCCN	-9%[11 µM]	7%[11.4 µM]	-1%[11.5 µM]	8%[11.4 µM]	-9%[11.4 µM]	-1%[11.5 µM]
O=C(O)c1ccc(N2CCCCC2)cc1	/	/	/	/	5%	/
CC(C)c1ccc2c(c1)CC[C@@H]1[C@@](C)(CN)CCC[C@@]21C	2%	/	/	32µM*	/	/
SMILES	Hsp90 Hop PPI	ALOX15 inhib	Casp1 inh	Tau filament bind	15-hLO-2 inh	Caspase-7 inhib
CN1CCc2c(sc3c2C(=O)NC(c2ccc(-c4cccc(Cl)c4)o2)N3)C1 (stereo not drawn)	?	2.5µM*	/	1.3µM*	/	?
Clc1ccc(-c2nnc(N3CCCC3)nn2)cc1	-12%	-19%	-2%	13µM*	1%	0%
O=C(O)c1ccc(Nc2ccnc3cc(Cl)ccc23)cc1O	4%[11 µM]	9%[11.4 µM]	0%[11.5 µM]	14%[11.4 µM]	-5%[11.4 µM]	-1%[11.5 µM]
CC1(C)CC(=O)C(C2C3=C(CC(C)(C)CC3=O)Oc3ccccc32)=C(O)C1 (stereo not drawn)	/	/	/	/	-4%	/
CC(C)(C)OC(=O)C1=NOC2(C=CC(=O)C=C2)C1	/	-11%[11.4 µM]	-6%[11.5 µM]	/	/	1%[11.5 µM]
COc1cccc(Cn2c(=O)c(-c3ccc(F)cc3)nc3cnc(N(C)C)nc32)c1	-1%	-9%	/	-2%	-1%	?
N#Cc1cc2ccccc2nc1SCC(=O)Nc1ccc(S(=O)(=O)N2CCCC2)cc1	-1%	-4%	-1%	16µM*	-15%	1%
N#Cc1cc2c(nc1SCc1ccncc1)CCC2	-2%	?	0%	6.3µM*	-1%	-3%
OCCCCNc1cccc2ccccc12	-7%	-13%	-4%	25µM*	?	-2%
COc1cc(-c2noc(-c3ccco3)n2)cc(OC)c1OC	-3%	16%	3%	-7%	-2%	-1%
COc1ccc(CNc2nc(-c3ccc(C(=O)N(C)C)cc3)nc3ccccc23)c(OC)c1	-10%	?	-3%	-4%	17%	-4%
Cc1ccc(Cn2nnc3c(=O)n(Cc4cccc(C)c4)cnc32)cc1	8%	?	-3%	1%	-11%	-3%
COc1ccc(-c2cc(C(F)(F)F)c3c(=O)n(-c4ccccc4)[nH]c3n2)cc1	/	/	/	/	26%	/
O=C(Nc1ccc(SC(F)F)cc1)c1ccc2nccnc2c1	-8%	-16%	-1%	13µM*	-2%	1%
Cc1ccc(-c2cc(C(F)F)n3ncc(C(=O)N4CCN(c5ccccn5)CC4)c3n2)cc1	-4%	-24%	?	?	4%	?
CCn1c2ccccc2c2nnc(SCc3ccc(C(=O)OC)o3)nc21	?	-18%	-5%	32µM*	-11%	-5%
Cc1ccccc1-c1nc2cc(N)ccc2o1	2%	6%	-3%	-12%	-1%	-1%
c1ccc(Cc2nn3c(COc4ccccc4)nnc3s2)cc1	-3%	-8%	-1%	-18%	-20%	-12%
N#C/C(=C\c1cc([N+](=O)[O-])c(N2CCOCC2)cc1N1CCOCC1)c1nc2ccccc2[nH]1	/	/	/	/	-4%[11.4 µM]	/
COc1ccc2nc(Nc3ccc4c(c3)OCO4)sc2c1	?	-16%	1%	13µM*	-17%	-1%
COc1ccc(CNc2cc(-c3ccccc3Cl)ncn2)c(OC)c1	-2%	-1%	-4%	4%	-4%	-11%
